Measured values reported in PubChem BioAssay (NCATS).
Several values for one entry are separate records, joined by “and”; a condition that tells them apart may be missing. Equal entries are not always repeated. Records with an inconclusive call do not appear. Activity calls are given as the source filed them. Unless noted, calls come from the whole dose curve; as a rule, active = well fitted curve in the direction sought with a large enough effect; inconclusive = small, poorly fitted or top-dose-only effect, or another doubt; inactive = no such curve, though single readings can be large; an effect the other way counts as inactive or inconclusive.

Columns and labels:
[1] = qHTS Assay for Identifying Gametocytocidal Compounds (AID 743244); note: potency is the fitted concentration of half-maximal effect;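 for max response: % is set by controls: 0 for no effect and ±100 for the full control effect; actives lower the fluorescent signal which means gametocytes are killed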; conditions: P. falciparum 3D7 stage III-V gametocytes, alamarBlue, 72 h; max response: stronger effect = lower value
Outline: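 Fluorescence at Ex 525/Em 598 nm, recorded 24 h after alamarBlue addition, reports residual metabolic activity of 3D7 gametocytes (stages III–V) following 72 h compound exposure at 37 °C, 5% CO2.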

[2] = qHTS assay for measurement of the activity of small molecule inhibitors on Zika virus induced Caspase-3 activity in human iPSC derived neural progenitor cells (hNPCs) (AID 1224857); note: % of control where 0% means no effect; nearly all actives have a fitted effect of over 65% in size
Outline: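 Zika virus (2 FFU/cell) infection of human iPSC-derived NPCs, 6 h, following 1 h compound preincubation. Read-out: Caspase-Glo 3/7 luminescence.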

[3] = qHTS assay for measurement of the activity of small molecule inhibitors on Zika virus induced Caspase-3 activity in human astrocytoma cells (AID 1224859);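 note: plate controls were ZIKV-infected untreated cells for no effect and uninfected cells for full effect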
Outline: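 Caspase activation in ZIKV-infected SNB-19 cells (2 FFU/cell, 6 h) measured by Caspase-Glo 3/7 luminescence after 30 min RT; compound pre-incubated 1 h; normalised to uninfected and infected controls.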

[4] = qHTS assay to identify small molecule inhibitors of chordoma cells - UCH-1 (AID 1259355); note: nearly all actives have a fitted effect of over 55% in size; note: potency is the fitted concentration of half-maximal effect; series mostly up to about 46 µM
Outline: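 800 cells/well, overnight attach; compounds pinned at 15 concs, then auranofin/camptothecin/doxorubicin/rubitecan/topotecan combo added; 48hr 37 C, 5% CO2; CellTiter-Glo, 30min RT, luminescence.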

[5] = P-glycoprotein substrates identified in KB-8-5-11 adenocarcinoma cell line, qHTS therapeutic library screen (AID 1346987); note: nearly all actives have a fitted effect of over 65% in size; note: potency is the fitted concentration of half-maximal effect
Outline: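 Compounds are pinned in dose-response onto KB-8-5-11 cells (500 cells/well, colchicine-free medium) and left 72 h at 37 degree C. CellTiter-Glo luminescence then yields AC50 values.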

[6] = qHTS assay to identify small molecule inhibitors of chordoma cells - UCH-2 (AID 1259356); note: series mostly up to about 46 µM; % is set by controls: 0 for no effect and ±100 for the full control effect
[7] = qHTS assay for cell viability of HEK293 cells (AID 743288); conditions: ATP luminescence (CellTiter-Glo), 18 h, stronger effect = lower value; note: % is set by controls: 0 for no effect and ±100 for the full control effect; nearly all actives have a fitted effect of over 50% in size
Outline: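 ATP luminescence (CellTiter-Glo) reports metabolically competent cell number after parental HEK293 cells, 2,000/well, were treated with DMSO-dissolved compounds for 18 h at 37 C; reagent incubation 30 min, room temperature.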

[8] = qHTS assay for cell viability of the p53RE-bla HCT-116 cell line (AID 743292); note: % is set by controls: 0 for no effect and ±100 for the full control effect; nearly all actives have a fitted effect of over 55% in size
Outline: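 HCT-116 p53RE-bla cells seeded 4,000/well; 5 h at 37 C; compound (DMSO) added; 16 h at 37 C; CellTiter-Glo added, 30 min RT; luminescence read.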

[9] = target: Hexokinase-4 (Homo sapiens) + Glucokinase regulatory protein (Homo sapiens) (UniProt P35557+Q14397); assay: qHTS assay for inhibitors of recombinant human GCK-GKRP interaction: HTRF assay (AID 743207);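 note: 0% = DMSO with GCK present and -100% = DMSO wells lacking GCK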
Outline: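 HTRF read-out (ex 320 nm; 615/665 nm emission) after 60 min RT equilibration of 5 nM GST-GCK, 5 nM FLAG-GKRP, 2 uM S6P, compound and anti-FLAG/anti-GST detection antibodies; signal normalized between DMSO wells with and without GCK.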

[10] = Natriuretic polypeptide receptor (hNpr1) antagonism - Pilot counterscreen GloSensor control cell line (AID 1347045; calls by dose curve; note: series mostly up to about 38 µM; % is set by controls: 0 for no effect and ±100 for the full control effect)
Outline: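 Control counterscreen: luciferase cGMP-biosensor HEK293 cells (no Npr1) received compound for 30 min at room temperature after GloSensor substrate loading. Luminescence was measured before and 20 min after soluble guanylyl cyclase activation by 50 uM nitroprusside.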

[11] = target: Atrial natriuretic peptide receptor 1 (Homo sapiens) (UniProt P16066); assay: Natriuretic polypeptide receptor (hNpr1) antagonism - Pilot screen (AID 1347049; calls by dose curve;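 note: HEK293 cells with hNpr1 and GloSensor cGMP luciferase stimulated by 0.1 nM hNppA; agonist-evoked cGMP luminescence read 20 min after hNppA addition; series mostly up to about 58 µM; % is set by controls: 0 for no effect and ±100 for the full control effect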)
Outline: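 Receptor antagonism read as cGMP-dependent luminescence in hNpr1/pGS-40F HEK293 cells: pre-read after 30 min compound exposure, post-read 20 min after hNppA agonist at 0.1 nM final, all at room temperature, protected from light; A-71915 titration as control.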

[12] = target: Atrial natriuretic peptide receptor 2 (Homo sapiens) (UniProt P20594); assay: Natriuretic polypeptide receptor (hNpr2) antagonism - Pilot subtype selectivity assay (AID 1347050; calls by dose curve; note: % is set by controls: 0 for no effect and ±100 for the full control effect)
Outline: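 Antagonist mode: compounds (LOPAC1280, seven 1:5 dilutions) added 30 min before 1 nM hNppC stimulation of hNpr2-HEK293 cGMP-sensor cells; luminescence read before and 20 min after agonist at ambient temperature.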

Chain of Atrial natriuretic peptide receptor 1 (Homo sapiens) (P16066 whole entry, looked up): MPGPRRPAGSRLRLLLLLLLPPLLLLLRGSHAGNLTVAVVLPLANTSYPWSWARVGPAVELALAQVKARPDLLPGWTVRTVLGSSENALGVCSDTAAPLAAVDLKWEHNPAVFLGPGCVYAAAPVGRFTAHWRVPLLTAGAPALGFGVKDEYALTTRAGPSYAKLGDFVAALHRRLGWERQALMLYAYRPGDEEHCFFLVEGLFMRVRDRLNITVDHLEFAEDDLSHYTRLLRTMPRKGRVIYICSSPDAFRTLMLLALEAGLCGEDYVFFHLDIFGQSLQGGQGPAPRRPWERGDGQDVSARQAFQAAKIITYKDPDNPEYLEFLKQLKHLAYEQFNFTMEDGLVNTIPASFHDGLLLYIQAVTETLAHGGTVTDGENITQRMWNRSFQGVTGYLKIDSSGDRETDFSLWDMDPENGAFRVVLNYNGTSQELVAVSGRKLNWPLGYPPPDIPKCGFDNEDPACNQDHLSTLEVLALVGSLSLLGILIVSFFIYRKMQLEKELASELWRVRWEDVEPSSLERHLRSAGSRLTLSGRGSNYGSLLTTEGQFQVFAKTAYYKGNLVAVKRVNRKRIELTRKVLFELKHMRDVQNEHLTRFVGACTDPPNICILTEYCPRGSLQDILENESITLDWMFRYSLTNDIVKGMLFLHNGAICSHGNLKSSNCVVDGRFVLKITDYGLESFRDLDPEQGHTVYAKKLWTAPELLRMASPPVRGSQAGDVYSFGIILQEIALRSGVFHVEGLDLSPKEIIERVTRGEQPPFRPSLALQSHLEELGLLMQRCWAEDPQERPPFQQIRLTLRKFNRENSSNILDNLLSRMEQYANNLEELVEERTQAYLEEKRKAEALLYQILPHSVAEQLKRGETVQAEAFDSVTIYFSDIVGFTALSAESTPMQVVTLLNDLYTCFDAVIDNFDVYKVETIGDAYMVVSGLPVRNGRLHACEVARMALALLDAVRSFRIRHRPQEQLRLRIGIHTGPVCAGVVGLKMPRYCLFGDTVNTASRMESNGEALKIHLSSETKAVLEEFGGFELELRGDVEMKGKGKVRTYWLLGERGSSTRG
Chain of Hexokinase-4 (Homo sapiens) + Glucokinase regulatory protein (Homo sapiens) (P35557 whole entry, looked up): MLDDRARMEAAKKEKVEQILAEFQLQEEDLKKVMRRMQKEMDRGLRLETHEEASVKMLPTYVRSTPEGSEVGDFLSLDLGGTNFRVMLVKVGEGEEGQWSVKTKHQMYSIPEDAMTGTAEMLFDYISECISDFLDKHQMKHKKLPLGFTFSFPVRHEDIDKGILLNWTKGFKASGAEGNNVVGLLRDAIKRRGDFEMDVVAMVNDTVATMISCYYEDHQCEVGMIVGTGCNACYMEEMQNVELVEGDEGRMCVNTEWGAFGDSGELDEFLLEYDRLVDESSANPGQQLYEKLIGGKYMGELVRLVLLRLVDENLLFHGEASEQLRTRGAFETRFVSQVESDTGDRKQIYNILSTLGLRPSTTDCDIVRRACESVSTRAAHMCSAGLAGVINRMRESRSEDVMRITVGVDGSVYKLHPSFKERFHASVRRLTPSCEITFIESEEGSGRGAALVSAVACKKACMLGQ
Chain of Hexokinase-4 (Homo sapiens) + Glucokinase regulatory protein (Homo sapiens) (Q14397 whole entry, looked up): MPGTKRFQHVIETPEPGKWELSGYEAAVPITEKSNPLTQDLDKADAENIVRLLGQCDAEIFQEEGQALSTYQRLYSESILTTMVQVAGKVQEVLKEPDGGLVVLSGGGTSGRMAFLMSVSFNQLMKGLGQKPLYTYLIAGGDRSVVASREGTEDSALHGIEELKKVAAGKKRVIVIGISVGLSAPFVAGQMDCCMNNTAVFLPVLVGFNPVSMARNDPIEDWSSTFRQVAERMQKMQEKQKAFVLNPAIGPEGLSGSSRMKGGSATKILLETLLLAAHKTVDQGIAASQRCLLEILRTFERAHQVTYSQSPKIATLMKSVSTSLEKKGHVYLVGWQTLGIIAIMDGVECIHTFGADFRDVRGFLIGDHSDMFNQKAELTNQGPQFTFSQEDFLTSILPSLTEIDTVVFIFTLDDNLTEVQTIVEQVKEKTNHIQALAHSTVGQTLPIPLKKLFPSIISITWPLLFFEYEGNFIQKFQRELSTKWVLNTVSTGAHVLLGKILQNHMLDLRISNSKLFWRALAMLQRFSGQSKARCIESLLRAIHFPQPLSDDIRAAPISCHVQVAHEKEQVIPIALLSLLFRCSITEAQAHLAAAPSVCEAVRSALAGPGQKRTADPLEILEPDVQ
Chain of Atrial natriuretic peptide receptor 2 (Homo sapiens) (P20594 whole entry, looked up): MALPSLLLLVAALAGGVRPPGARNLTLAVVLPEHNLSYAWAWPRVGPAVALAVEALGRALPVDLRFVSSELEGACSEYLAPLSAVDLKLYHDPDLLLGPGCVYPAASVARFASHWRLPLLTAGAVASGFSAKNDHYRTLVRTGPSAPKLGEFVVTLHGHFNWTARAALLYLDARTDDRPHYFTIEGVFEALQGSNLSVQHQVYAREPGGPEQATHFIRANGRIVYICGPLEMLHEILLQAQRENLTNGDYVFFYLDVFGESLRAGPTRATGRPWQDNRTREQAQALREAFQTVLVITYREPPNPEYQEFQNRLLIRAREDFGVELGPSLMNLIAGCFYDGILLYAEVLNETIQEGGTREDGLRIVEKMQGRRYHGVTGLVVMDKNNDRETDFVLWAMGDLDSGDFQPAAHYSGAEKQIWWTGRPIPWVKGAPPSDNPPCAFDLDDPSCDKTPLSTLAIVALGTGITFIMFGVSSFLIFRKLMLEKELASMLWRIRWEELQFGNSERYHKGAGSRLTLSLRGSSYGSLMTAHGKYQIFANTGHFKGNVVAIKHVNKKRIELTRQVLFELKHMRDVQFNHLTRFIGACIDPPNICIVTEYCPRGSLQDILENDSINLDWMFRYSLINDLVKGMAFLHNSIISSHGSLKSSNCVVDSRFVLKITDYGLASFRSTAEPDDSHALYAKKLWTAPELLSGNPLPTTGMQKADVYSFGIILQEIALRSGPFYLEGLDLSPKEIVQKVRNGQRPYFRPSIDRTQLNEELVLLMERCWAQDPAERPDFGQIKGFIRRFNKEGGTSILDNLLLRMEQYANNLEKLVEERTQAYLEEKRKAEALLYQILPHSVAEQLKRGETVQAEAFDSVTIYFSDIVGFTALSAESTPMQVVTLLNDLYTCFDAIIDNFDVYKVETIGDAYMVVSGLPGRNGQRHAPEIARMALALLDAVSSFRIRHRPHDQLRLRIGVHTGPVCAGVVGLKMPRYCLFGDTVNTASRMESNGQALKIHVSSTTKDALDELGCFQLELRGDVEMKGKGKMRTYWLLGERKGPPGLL

CNCCc1ccccn1
inactive: max response [1] -0.406% | Potency [2] | outcome [3] | Potency [4] | Potency [5]

CC(C(=O)O)c1cccc(Oc2ccccc2)c1 (stereo unspecified)
inactive: max response [1] 17.6% | Potency [2] | outcome [3] | Potency [4] | Potency [5]

C[C@@]12C(=O)OC(=O)[C@]1(C)C1CCC2O1
active: Potency [4] 0.501 µM | Potency [5] 3.12 µM
inactive: max response [1] -5.31% | Potency [2] | outcome [3]

CCN(CC)CCOC(=O)C1(c2ccccc2)CCCC1
inactive: max response [1] -2.23% | Potency [2] | outcome [3] | Potency [4] | Potency [5]

NS(=O)(=O)c1cc(C(=O)O)cc(N2CCCC2)c1Oc1ccccc1
inactive: max response [1] -3.9% | Potency [2] | outcome [3] | Potency [4] | Potency [5]

Nc1ccc(S(=O)(=O)NCc2ccccc2)cc1
inactive: max response [1] -10.6% | Potency [2] | outcome [3] | Potency [4] | Potency [5]

CN(C)CCOC(=O)C(c1ccccc1)C1(O)CCCC1 (stereo unspecified)
inactive: max response [1] 1.53% | Potency [2] | outcome [3] | Potency [4] | Potency [5]

CC(C)n1c(/C=C/[C@@H](O)C[C@@H](O)CC(=O)O)c(-c2ccc(F)cc2)c2ccccc21
inactive: max response [1] -9.47% | Potency [2] | outcome [3] | Potency [4]

Nc1ccc(S(=O)(=O)Nc2cnc3ccccc3n2)cc1
inactive: max response [1] -6.45% | Potency [2] | outcome [3] | Potency [4] | Potency [5]

O=C(O)P(=O)(O)O
inactive: max response [1] 10.4% | Potency [2] | outcome [3] | Potency [4]

CC(=O)NCCCCCC(=O)O
inactive: max response [1] -5.55% | Potency [2] | outcome [3] | Potency [4] | Potency [5]

O=C(CN1CCN(Cc2ccc3c(c2)OCO3)CC1)N1c2ccccc2Sc2ccccc21
inactive: outcome [3] | Potency [4] | Potency [6]

CC[C@H](c1ccc(O)cc1)[C@@H](CC)c1ccc(O)cc1
inactive: max response [1] 11.9% | Potency [2] | outcome [3] | Potency [4]

CC(=O)Nc1ncc([N+](=O)[O-])s1
inactive: max response [1] -10.1% | Potency [2] | outcome [3] | Potency [4] | Potency [5]

CCCCC(CC)CN1CN(CC(CC)CCCC)CC(C)(N)C1 (stereo unspecified)
inactive: max response [1] 4.3% | Potency [2] | outcome [3] | Potency [4] | Potency [5]

CC(=O)O[C@]1(C(C)=O)CC[C@H]2[C@@H]3C=C(C)C4=CC(=O)CC[C@]4(C)[C@H]3CC[C@@]21C
inactive: max response [1] 3.72% | outcome [3] | Potency [4] | Potency [6]

COc1ccc(C(=O)c2ccccc2O)c(O)c1
inactive: max response [1] 14.9% | outcome [3] | Potency [4] | Potency [6]

OC[C@H]1O[C@@H](Oc2ccc(O)cc2)[C@H](O)[C@@H](O)[C@@H]1O
inactive: max response [1] 0.374% | outcome [3] | Potency [4] | Potency [6] | Potency [5]

O=C(c1ccc(F)cc1)C1CCN(CCn2c(=S)[nH]c3ccccc3c2=O)CC1
inactive: max response [1] -2.47% | outcome [3] | Potency [4] | Potency [6] | Potency [5]

O=C(O)c1ccc(S(=O)(=O)N(Cl)Cl)cc1
inactive: max response [1] -8.91% | max response [7] 0.513% | outcome [8] | outcome [3] | Potency [4] | Potency [6] | Potency [5]

OC1C(O)C(O)C(O)C(O)C1O (stereo unspecified)
inactive: max response [1] 0.49% | outcome [3] | Potency [4] | Potency [6] | Potency [5]

CCOC(=O)[C@H](CCc1ccccc1)N[C@@H](C)C(=O)N1[C@H](C(=O)O)C[C@H]2CCCC[C@@H]21
inactive: outcome [9] | max response [1] -0.763% and -2.8% and 30% | outcome [3] | Potency [4] | Potency [6] | Potency [5] | outcome [10] | outcome [11] | outcome [12]

Cc1cccc(C)c1NC(=O)CN1CCCCCC1
inactive: max response [1] 3.55% | outcome [3] | Potency [4] | Potency [6] | Potency [5]

C[C@H]1[C@H]2CC[C@H]3[C@@H]4CC=C5C[C@@H](N(C)C)CC[C@]5(C)[C@H]4CC[C@]23CN1C
inactive: max response [1] -6.8% | outcome [3] | Potency [4] | Potency [6] | Potency [5]

CCN1CCN(C(=O)N[C@@H](C(=O)N[C@@H]2C(=O)N3C(C(=O)O)=C(CSc4nnnn4C)CS[C@H]23)c2ccc(O)cc2)C(=O)C1=O
inactive: max response [1] 14.5% | outcome [3] | Potency [4] | Potency [6] | Potency [5]

O=C1C(CCS(=O)c2ccccc2)C(=O)N(c2ccccc2)N1c1ccccc1 (stereo unspecified)
inactive: outcome [3] | Potency [4] | Potency [6] | Potency [5]
active: Potency [1] 0.0089 µM

CC(C)(C)NC[C@H](O)COc1cccc2c1CCCC2=O
inactive: max response [1] -0.406% | outcome [3] | Potency [4] | Potency [6] | Potency [5]

COc1ccc(C(=O)c2ccccc2)c(O)c1
inactive: max response [1] -10.7% | max response [7] -9.22% and -8.85% | outcome [8] | outcome [3] | Potency [4] | Potency [6] | Potency [5]

CCN(CC)CCOc1ccc2c(c1)C(=O)c1cc(OCCN(CC)CC)ccc1-2
inactive: outcome [3] | Potency [4] | Potency [6]
active: Potency [1] 12.6 µM

COc1cc([C@H]2Oc3cc([C@H]4Oc5cc(O)cc(O)c5C(=O)[C@@H]4O)ccc3O[C@@H]2CO)ccc1O
inactive: max response [1] -1.37% | max response [7] 5.85% | outcome [8] | outcome [3] | Potency [4] | Potency [6] | Potency [5]

C#C[C@]1(O)CC[C@H]2[C@@H]3CCC4=CC(=O)CC[C@@H]4[C@H]3CC[C@@]21CC
active: Potency [5] 8.2 µM
inactive: max response [1] 6.28% | outcome [3] | Potency [4]
